Consider 62 sequences from the supplement of paper PMC10338343.

± gives the standard deviation. In all, about 5,500 sequences were measured (“pre-steady-state target cleavage rate”: median about 0.1, highest 2% from about 0.64 on). The sample as a whole holds a higher share of the highest values than the screen did.

The test system of the test is MIWI (PIWIL1) piRISC loaded with piRNA #2 (30 nt). In words: pre-steady-state target cleavage rate (min^-1); MIWI and MILI are mouse PIWI proteins and EfPiwi is from a freshwater sponge; tags in brackets are library labels; higher = faster piRNA-guided slicing of the target. To be noted: guide: piRNA #2 5'p-UUAGGUAACCCAGUAGAUCCAGAGGAAUUC; auxiliary factor: 500 nM mouse GTSF1. The essentials: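 Cleave-'n-Seq: a transcribed, DNA-blocked target RNA library (0.1 nM) was mixed with 1 nM active affinity-purified piRISC carrying one synthetic guide, with or without 500 nM GTSF1 partner protein, in HEPES–potassium acetate buffer at 33 °C for 0–8 or 0–960 min. Uncleaved targets were sequenced and normalised to depth and to weakly complementary targets. Three trials were pooled, and k3 was capped at 0.0001 min^-1. The pre-steady-state cleavage rate came from a burst-and-steady-state fit.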
CUUAAGGUCUGGAACUAGUGGGUUACCUAA: the “pre-steady-state target cleavage rate” value was 0.0577 ± 0.017.

For GAAUUCCUCUGGAACUACUGGGUUUCCUAA, the “pre-steady-state target cleavage rate” value was 0.646 ± 0.21.

For CUAUUCCUCUGGAUGUACUGGGUUACCUAA, the “pre-steady-state target cleavage rate” value came out at 0.533 ± 0.041.

Regarding CUAUUCCUCUGCAUCUUCUGGGUUACCUAA, the “pre-steady-state target cleavage rate” value came to 0.316 ± 0.028.

With CUUAACCUCUGGAUCUACUGGGUAUGCUAA, the “pre-steady-state target cleavage rate” value was found to be 0.0233 ± 0.0061.

In the case of GAAUUCCUCUCGAUCUACUGGGUUACGUAA, the “pre-steady-state target cleavage rate” value turned out to be 0.581 ± 0.067.

Take GAAUUCCACUGGAUCUACUGGGUUAGCUAA: the “pre-steady-state target cleavage rate” value was 0.668 ± 0.12.

In the case of CUUUUCCUCUGGAACUAGUGGGUUACCUAA, the “pre-steady-state target cleavage rate” value was 0.204 ± 0.025.

For GAAUUCCUCUAGAUCUACUGGGUUACCUAA, the “pre-steady-state target cleavage rate” value worked out at 0.731 ± 0.05.

On to GAAUUCCUCUGGAUCUACUGGGUGACCUAA, for which the “pre-steady-state target cleavage rate” value turned out to be 0.244 ± 0.038.

As to CUAUACCUCAGGAUCUACUGGGUUACCUAA, the “pre-steady-state target cleavage rate” value turned out to be 0.465 ± 0.051.

Turning to CAAUUGCUCUGGAUCUACUGGGUUACCUUA, the “pre-steady-state target cleavage rate” value is 0.212 ± 0.048.

CUUUUCCUCUGGAUCUACUGCCUUACCUAA: the “pre-steady-state target cleavage rate” value came out at 0.0739 ± 0.012.

CUUAACGUCUCGAUCUACUGGGUUACCUAA: the “pre-steady-state target cleavage rate” value is 0.357 ± 0.041.

Consider CUUUUCCUCUGGAUCUACUGGUGUUACCUAA, for which the “pre-steady-state target cleavage rate” value came to 0.00402 ± 0.0035.

For the sequence CUAUUCCUCUGGCAUCUACUGGGUUACCUAA, the “pre-steady-state target cleavage rate” value turned out to be 0.399 ± 0.1.

Consider CUAUUCCUCUAGGAUCUACUGGGUUACCUAA, for which the “pre-steady-state target cleavage rate” value was determined as 0.278 ± 0.041.

For the sequence GAAUUGCUCUGGAUCUACUGGCUUACCUAA, the “pre-steady-state target cleavage rate” value came out at 0.0382 ± 0.014.

On to CUUAACCACUGGAUCUACUCGGUUACCUAA, for which the “pre-steady-state target cleavage rate” value was found to be 0.0483 ± 0.01.

As to CUAUUCCUCUGGAUCUACUGGUUACCUAA, the “pre-steady-state target cleavage rate” value came out at 0.104 ± 0.026.

On to CAAUUCCUCUCGAUCUUCUGGGUUACCUAA, for which the “pre-steady-state target cleavage rate” value worked out at 0.737 ± 0.059.

Take CUAAUCCUCUGGAUCUACUGGGUUACGUAA: the “pre-steady-state target cleavage rate” value worked out at 0.66 ± 0.052.

Turning to GAAUUCCUCAGGAUCUACUGGGUUACGUAA, the “pre-steady-state target cleavage rate” value turned out to be 0.738 ± 0.062.

Consider CUUAAGGAGUGGUUCUACUGGGUUACCUUA, for which the “pre-steady-state target cleavage rate” value came out at 0.0165 ± 0.004.

As for CUUUUCCUCUUGAUCUACUGGGUUACCUAA, the “pre-steady-state target cleavage rate” value worked out at 0.705 ± 0.039.

Regarding CUUAACCUCUCGAUCUUCUGGGUUACCUAA, the “pre-steady-state target cleavage rate” value was 0.47 ± 0.044.

CUUAUCCUCUGGAUCUACUGUGUUACCUAA: the “pre-steady-state target cleavage rate” value stood at 0.722 ± 0.074.

For the sequence CUAUUCCUCUGGUUCUACUGGGUUACGUAA, the “pre-steady-state target cleavage rate” value worked out at 0.629 ± 0.059.

As to CUUAUCCUCUGGAUCUACUGGGUUACCGUAA, the “pre-steady-state target cleavage rate” value worked out at 0.344 ± 0.063.

As to CUUAUACCUCUGGAUCUACUGGGUUACCUAA, the “pre-steady-state target cleavage rate” value worked out at 0.389 ± 0.061.

As for CUAAUCCUCUCGAUCUACUGGGUUACCUAA, the “pre-steady-state target cleavage rate” value was 0.631 ± 0.042.

As for CUUAAGCUCAGGAUCUACAGGGUUACCUAA, the “pre-steady-state target cleavage rate” value came out at 0.081 ± 0.014.

Turning to CUAUUCCUGUGGAUCUACUGGGUUACGUAA, the “pre-steady-state target cleavage rate” value came out at 0.47 ± 0.052.

Take CUUAUCCUCUGGAUCUACAGGGUAACCUAA: the “pre-steady-state target cleavage rate” value was found to be 0.128 ± 0.023.

Consider GAAUUCCUCUGGAUACUACUGGGUUACCUAA, for which the “pre-steady-state target cleavage rate” value turned out to be 0.373 ± 0.056.

As for CUUAAGCUCUGGAACUACUCGGUUACCUAA, the “pre-steady-state target cleavage rate” value worked out at 0.0422 ± 0.011.

GAAUUCCUCUGCAUCUACUGCGUUACCUAA: the “pre-steady-state target cleavage rate” value is 0.591 ± 0.054.

Consider CAAUUCCACUGGAUCUACUGGGUUAGCUAA, for which the “pre-steady-state target cleavage rate” value came to 0.223 ± 0.076.

In the case of CAAUUCCUCUGGAUCUACUGGGUUACCAUAA, the “pre-steady-state target cleavage rate” value worked out at 0.588 ± 0.078.

As to GAAUUCCUCUCCUUCUACUGGGUUACCUAA, the “pre-steady-state target cleavage rate” value stood at 0.781 ± 0.06.

As for CUUAACCUCUCGAUCUACUGCGUUACCUAA, the “pre-steady-state target cleavage rate” value was 0.614 ± 0.057.

CUUAAGGUCUGGAUCUUCUGGGUUACCAAA: the “pre-steady-state target cleavage rate” value amounted to 0.0379 ± 0.015.

Turning to CUUAACCUCUGGAUCUACUGGAGUUACCUAA, the “pre-steady-state target cleavage rate” value was 0.00317 ± 0.0031.

Take CAAUUCCUCAGCAUCUACUGGGUUACCUAA: the “pre-steady-state target cleavage rate” value amounted to 0.437 ± 0.044.

Consider CUUUUCCUCUGGAUCUACACCGUUACCUAA, for which the “pre-steady-state target cleavage rate” value is 0.0786 ± 0.0085.

With CAAUUCCACUGGAUCUACUGCGUUACCUAA, the “pre-steady-state target cleavage rate” value came out at 0.468 ± 0.067.

Turning to CUUAAGGUCUGGUUCUAGUGGGUUACCUAA, the “pre-steady-state target cleavage rate” value turned out to be 0.0776 ± 0.014.

As to GAAUUCCUCUCGAUCUACUGGGUUACCUAA, the “pre-steady-state target cleavage rate” value came to 0.642 ± 0.068.

As to CUUUACCUCUGGAUCUACUGGGUUUCCUAA, the “pre-steady-state target cleavage rate” value turned out to be 0.167 ± 0.029.

For the sequence CUUAACCUCUGGAUCUUCUGGGUUUCCUAA, the “pre-steady-state target cleavage rate” value is 0.042 ± 0.0092.

On to CUAUUCCUGACGAUCUACUGGGUUACCUAA, for which the “pre-steady-state target cleavage rate” value worked out at 0.133 ± 0.023.

Turning to CUUAAGGUCUGGAUCUACUGGGUUAGCCUAA, the “pre-steady-state target cleavage rate” value is 0.185 ± 0.025.

For CUUAAGGAGACCUAGUUCUGGGAUACCUAA, the “pre-steady-state target cleavage rate” value was less than 0.0001.

For “CAAUUCCUCUGGAUCUAGACCCAAUGGAUA [g14:g29:cont:t1A]”, the “pre-steady-state target cleavage rate” value was less than 0.0001.

Regarding CUAUUCCUCUGAGAUCUACUGGGUUACCUAA, the “pre-steady-state target cleavage rate” value is 0.471 ± 0.042.

With GAAUUCCUCUGGAUCUACUGGCUAACCUAA, the “pre-steady-state target cleavage rate” value is 0.0225 ± 0.0083.

On to CAAUUCCUCUGGAUCUACUGCGUUACCUAA, for which the “pre-steady-state target cleavage rate” value is 0.593 ± 0.069.

With CAAUUCCUCGGAUCUACUGGGUUACCUAA, the “pre-steady-state target cleavage rate” value was 0.47 ± 0.087.

In the case of CUUAUCCUCUGGAUCUACUGGGUUACCAUAA, the “pre-steady-state target cleavage rate” value turned out to be 0.452 ± 0.06.

On to CAAUUCCUCUGGAUCUACUGGGUUACCAUA, for which the “pre-steady-state target cleavage rate” value was 0.518 ± 0.076.

GUAUUCCUCAGGAUCUACUGGGUUACCUAA: the “pre-steady-state target cleavage rate” value was 0.0863 ± 0.033.

With CAAUUCCUCAGGAUCUACUGGGUUACCUUA, the “pre-steady-state target cleavage rate” value was found to be 0.604 ± 0.075.
